Reference: PubChem BioAssay AID1159580 (chemical genetic matrix, 2015)
Several values for one entry are separate records, joined by “and”; a condition that tells them apart may be missing. Equal entries are not always repeated. Among all 5,500 compounds or so, about 2,000 (36%) were called active. Roughly 18% stayed inconclusive and do not appear here. Cut-off read from the data, not from the text of the source: active = normalized growth mostly below about 0.91 (no sharp cut-off); inconclusive = no clear call, values can overlap the other calls; inactive = mostly above about 0.92. The list shows a part of the results.

Test: chemical genetic growth profiling, strain panel (AID 1159580);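 note: tested at 20 µM; growth read once vehicle control cultures reached saturation at 30 °C; 1 = growth at the plate median or of vehicle wells; lower values mean less growth of the strain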
Settings: S. cerevisiae deletion strains, growth OD

Measured: normalized growth

O=C(O[C@@H]1Cc2c(O)cc(O)cc2O[C@@H]1c1cc(O)c(=O)c2c(O)c(O)cc([C@H]3Oc4cc(O)cc(O)c4C[C@H]3OC(=O)c3cc(O)c(O)c(O)c3)c2c1)c1cc(O)c(O)c(O)c1
0.856 (active) and 1.02 (inactive): locus YHR030C, strain SLT2, stronger effect = lower value
active: locus YAL013W, strain DEP1, stronger effect = lower value 0.633 | locus YAL021C, strain ccr4, stronger effect = lower value 0.0843 | locus YAL026C, strain drs2, stronger effect = lower value 0.432 | locus YAL030W, strain snc1, stronger effect = lower value 0.604 | locus YBL061C, strain skt5, stronger effect = lower value 0.513 | locus YBR009C, strain hhf1, stronger effect = lower value 0.434 | locus YBR023C, strain chs3, stronger effect = lower value 0.43 | locus YBR231C, strain swc5, stronger effect = lower value 0.418 | locus YBR279W, strain paf1, stronger effect = lower value 0.554 | locus YCL011C, strain gbp2, stronger effect = lower value 0.509 | locus YCL016C, strain dcc1, stronger effect = lower value 0.754 | locus YCL061C, strain MRC1, stronger effect = lower value 0.724 | locus YCL069W, strain vba3, stronger effect = lower value 0.776 | locus YCR088W, strain abp1, stronger effect = lower value 0.892 | locus YDL005C, strain med2, stronger effect = lower value 0.821 | locus YDL035C, strain GPR1, stronger effect = lower value 0.658 | locus YDL040C, strain nat1, stronger effect = lower value 0.868 | locus YDL074C, strain BRE1, stronger effect = lower value 0.58 | locus YDL101C, strain DUN1, stronger effect = lower value 0.706 | locus YDL134C, strain PPH21, stronger effect = lower value 0.741 | locus YDR069C, strain doa4, stronger effect = lower value 0.105 | locus YDR137W, strain rgp1, stronger effect = lower value 0.485 | locus YDR150W, strain NUM1, stronger effect = lower value 0.851 | locus YDR159W, strain sac3, stronger effect = lower value 0.735 | locus YDR162C, strain NBP2, stronger effect = lower value 0.344 | locus YDR195W, strain ref2 0.76 | locus YDR297W, strain sur2, stronger effect = lower value 0.45 | locus YDR334W, strain swr1, stronger effect = lower value 0.468 | locus YDR335W, strain msn5, stronger effect = lower value 0.604 | locus YDR502C, strain sam2, stronger effect = lower value 0.866 | locus YEL003W, strain gim4, stronger effect = lower value 0.527 | locus YEL037C, strain rad23, stronger effect = lower value 0.686 | locus YEL061C, strain CIN8, stronger effect = lower value 0.817 | locus YER015W, strain faa2, stronger effect = lower value 0.305 | locus YER016W, strain bim1, stronger effect = lower value 0.823 | locus YER111C, strain swi4, stronger effect = lower value 0.692 | locus YER155C, strain BEM2 (second series), stronger effect = lower value 0.836 | locus YER167W, strain BCK2, stronger effect = lower value 0.896 | locus YFR010W, strain ubp6, stronger effect = lower value 0.571 | locus YGL086W, strain mad1, stronger effect = lower value 0.893 | locus YGL167C, strain pmr1, stronger effect = lower value 0.551 | locus YGL173C, strain kem1, stronger effect = lower value 0.181 | locus YGL240W, strain doc1, stronger effect = lower value 0.693 | locus YGL248W, strain PDE1, stronger effect = lower value 0.681 | locus YGL253W, strain hxk2, stronger effect = lower value 0.555 | locus YGR078C, strain PAC10, stronger effect = lower value 0.787 | locus YGR135W, strain pre9, stronger effect = lower value 0.828 | locus YGR229C, strain SMI1, stronger effect = lower value 0.0949 | locus YHR013C, strain ard1, stronger effect = lower value 0.322 | locus YHR027C, strain rpn1, stronger effect = lower value 0.186 | locus YHR129C, strain ARP1, stronger effect = lower value 0.845 | locus YHR142W, strain chs7, stronger effect = lower value 0.493 | locus YIL066C, strain RNR3, stronger effect = lower value 0.509 | locus YIL073C, strain SPO22, stronger effect = lower value 0.196 | locus YJL092W, strain hpr5, stronger effect = lower value 0.856 | locus YJL095W, strain BCK1 (second series), stronger effect = lower value 0.269 | locus YJL129C, strain trk1, stronger effect = lower value 0.812 | locus YJL154C, strain vps35, stronger effect = lower value 0.842 | locus YJL164C, strain tpk1, stronger effect = lower value 0.419 | locus YJL166W, strain qcr8, stronger effect = lower value 0.371 | locus YJL187C, strain SWE1 (second series), stronger effect = lower value 0.512 | locus YJL187C, strain SWE1, stronger effect = lower value 0.457 | locus YJR043C, strain POL32, stronger effect = lower value 0.599
0.59 (active) and 1.02 (inactive): locus YJL095W, strain BCK1, stronger effect = lower value
inactive: locus YBR021W, strain FUR4, stronger effect = lower value 0.986 | locus YBR171W, strain sec66, stronger effect = lower value 0.918 | locus YBR229C, strain ROT2, stronger effect = lower value 0.981 | locus YCL029C, strain bik1, stronger effect = lower value 0.966 | locus YDL185W, strain tfp1, stronger effect = lower value 0.995 | locus YDL192W, strain arf1, stronger effect = lower value 0.955 | locus YDR001C, strain nth1, stronger effect = lower value 0.962 | locus YDR101C, strain arx1, stronger effect = lower value 1 | locus YDR318W, strain mcm21, stronger effect = lower value 0.981 | locus YDR388W, stronger effect = lower value 1.01 | locus YDR392W, strain spt3, stronger effect = lower value 0.81 | locus YEL061C, strain CIN8 (second series), stronger effect = lower value 0.915 | locus YER110C, stronger effect = lower value 1.04 | locus YER155C, strain BEM2, stronger effect = lower value 1 | locus YGL078C, strain dbp3, stronger effect = lower value 1.02 | locus YGL227W, strain vid30, stronger effect = lower value 0.989 | locus YGR252W, strain gcn5, stronger effect = lower value 0.896 | locus YHR079C, strain IRE1 (second series), stronger effect = lower value 1.01 | locus YHR079C, strain IRE1, stronger effect = lower value 1.04 | locus YHR094C, strain hxt1, stronger effect = lower value 1.04 | locus YHR200W, strain rpn10, stronger effect = lower value 0.969 | locus YIL125W, strain kgd1, stronger effect = lower value 1.04 | locus YIR030C, strain dcg1, stronger effect = lower value 1.03 | locus YJL115W, strain asf1, stronger effect = lower value 0.91 | locus YJL134W, strain LCB3, stronger effect = lower value 0.965 | locus YJL168C, strain set2, stronger effect = lower value 1.01 | locus YJR066W, strain TOR1, stronger effect = lower value 0.96
